Laboratory results as given in the supplement of paper PMC7411054.
Counter-ions that a name gives are not always drawn.

How the values were obtained:
Assay in all cases: lowest phenotypically active concentration; higher = less potent
Conditions in all cases: treatment time: 24 h
HepG2-ACTB-RAB5A = system: HepG2-ACTB-RAB5A
How it was run: (§1)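 Each of fifteen gene-edited A549, HepG2 and WPMY1 reporter lines, marked with BFP for segmentation and GFP and RFP/FusionRed, was treated in four wells at 0.3, 1, 3 or 9 µM for 24 h prior to live imaging. Normalisation of per-well live-cell features used solvent control wells. Deviation needed ≥3 of 4 wells beyond the 95th percentile of control Euclidean distances, and reproducibility needed a median replicate Pearson correlation above the 95th percentile of non-replicates. Both were required for phenotypic activity.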

HepG2-CANX-COX4 = system: HepG2-CANX-COX4
How it was run: as §1

HepG2-GM130-SQSTM1 = system: HepG2-GM130-SQSTM1
How it was run: as §1

HepG2-TP53BP1-CLTA = system: HepG2-TP53BP1-CLTA
How it was run: as §1

HepG2-TUBA1B-RELA = system: HepG2-TUBA1B-RELA
How it was run: as §1

WPMY1-ACTB-RAB5A = system: WPMY1-ACTB-RAB5A
How it was run: as §1

WPMY1-CANX-COX4 = system: WPMY1-CANX-COX4
How it was run: as §1

WPMY1-GM130-SQSTM1 = system: WPMY1-GM130-SQSTM1
How it was run: as §1

WPMY1-TP53BP1-CLTA = system: WPMY1-TP53BP1-CLTA
How it was run: as §1

WPMY1-TUBA1B-RELA = system: WPMY1-TUBA1B-RELA
How it was run: as §1

Structure (SMILES)	lowest phenotypically active concentration (HepG2-ACTB-RAB5A)	lowest phenotypically active concentration (HepG2-CANX-COX4)	lowest phenotypically active concentration (HepG2-GM130-SQSTM1)	lowest phenotypically active concentration (HepG2-TP53BP1-CLTA)	lowest phenotypically active concentration (HepG2-TUBA1B-RELA)	lowest phenotypically active concentration (WPMY1-ACTB-RAB5A)	lowest phenotypically active concentration (WPMY1-CANX-COX4)	lowest phenotypically active concentration (WPMY1-GM130-SQSTM1)	lowest phenotypically active concentration (WPMY1-TP53BP1-CLTA)	lowest phenotypically active concentration (WPMY1-TUBA1B-RELA)
COc1cc(N2CCC(O)CC2)ccc1Nc1cc(Nc2ccccc2S(=O)(=O)C(C)C)c2cc[nH]c2n1 [Mps1-IN-1 dihydrochloride]	≤ 0.3 µM	≤ 0.3 µM	≤ 0.3 µM	≤ 0.3 µM	1 µM	9 µM	≤ 0.3 µM	3 µM	3 µM	
COc1ccc2c(NC(=O)Nc3cccc(C(F)(F)F)n3)ccnc2c1	9 µM	1 µM	9 µM	9 µM	3 µM	1 µM	1 µM	3 µM	1 µM	
COc1cc2c(NC3CCN(C(C)C)CC3)nc(N3CCC(F)(F)CC3)nc2cc1OCCCN1CCCC1	≤ 0.3 µM	1 µM	≤ 0.3 µM	1 µM	≤ 0.3 µM	1 µM	1 µM	≤ 0.3 µM	1 µM	1 µM
C#Cc1cccc(Nc2ncnc3cc(OCCOC)c(OCCOC)cc23)c1 [erlotinib]	3 µM	3 µM	3 µM	9 µM	3 µM					
O=C1NCCN1CCN1CCC(c2cn(-c3ccc(F)cc3)c3ccc(Cl)cc23)CC1 [sertindole]	9 µM	9 µM	3 µM	3 µM	3 µM	9 µM	3 µM	9 µM	9 µM	3 µM
FC(F)(F)c1ccc(/C=C/c2nc(COc3ccc(CCCCn4ccnn4)cc3)co2)cc1	≤ 0.3 µM	≤ 0.3 µM	≤ 0.3 µM	≤ 0.3 µM	≤ 0.3 µM					
O=C1NC(=O)C(c2ccccc2[N+](=O)[O-])=C1Nc1ccc(O)c(Cl)c1	9 µM	9 µM	9 µM	3 µM	3 µM	9 µM				
CCN(CCO)CCCOc1ccc2c(Nc3cc(CC(=O)Nc4cccc(F)c4)n[nH]3)ncnc2c1 [barasertib-HQPA]	≤ 0.3 µM	≤ 0.3 µM	≤ 0.3 µM	≤ 0.3 µM	≤ 0.3 µM	≤ 0.3 µM	≤ 0.3 µM	≤ 0.3 µM	≤ 0.3 µM	≤ 0.3 µM
Nc1ccc(-c2ccc3ncc4ccc(=O)n(-c5cccc(C(F)(F)F)c5)c4c3c2)cn1 [Torin 2]	≤ 0.3 µM	≤ 0.3 µM	≤ 0.3 µM	≤ 0.3 µM	≤ 0.3 µM	≤ 0.3 µM	≤ 0.3 µM	≤ 0.3 µM	≤ 0.3 µM	≤ 0.3 µM
NC(=O)Nc1sc(-c2ccc(F)cc2)cc1C(N)=O	9 µM	3 µM	9 µM	9 µM	9 µM	9 µM	9 µM	9 µM	9 µM	9 µM
COc1ccc(S(=O)(=O)N(C(C)=O)c2ccccc2/C=C/c2cc[n+]([O-])cc2)cc1	3 µM	3 µM	3 µM	3 µM	3 µM	1 µM	3 µM	3 µM	3 µM	1 µM
COc1cc2nc(-c3cc(F)ccc3O)nc(N[C@@H]3CNC[C@H]3C(C)(C)O)c2cc1OC	1 µM	1 µM	1 µM	1 µM	1 µM	1 µM	1 µM	1 µM	1 µM	1 µM
C[C@@H](CN1CCC(n2c(=O)[nH]c3cc(Cl)ccc32)CC1)NC(=O)c1ccc2ccccc2c1	9 µM	9 µM	9 µM	9 µM	3 µM	9 µM	9 µM	9 µM	9 µM	9 µM
Nc1nccc2c1ncn2[C@@H]1C=C(CO)[C@@H](O)[C@H]1O [3-Deazaneplanocin A hydrochloride]	1 µM	≤ 0.3 µM	1 µM	1 µM	1 µM	1 µM	1 µM	1 µM	3 µM	1 µM
Cc1ccc([N+](=O)[O-])cc1S(=O)(=O)N(C)/N=C/c1cnc2ccc(Br)cn12	≤ 0.3 µM	≤ 0.3 µM	≤ 0.3 µM	≤ 0.3 µM	≤ 0.3 µM	≤ 0.3 µM	≤ 0.3 µM	≤ 0.3 µM	≤ 0.3 µM	≤ 0.3 µM
Oc1cccc(Nc2ccnc3cc(-c4cccc(CN5CCOCC5)c4)sc23)c1 [LCB 03-0110 dihydrochloride]	1 µM	1 µM	3 µM	3 µM	1 µM	3 µM	3 µM	3 µM	3 µM	3 µM
COc1cc(Br)c(Nc2nc(-c3c(C)nc4ncccn34)cs2)c(Br)c1	1 µM	1 µM	1 µM	1 µM	1 µM	1 µM	1 µM	1 µM	3 µM	1 µM
COC(=O)Nc1nc2ccc(C(=O)c3cccs3)cc2[nH]1 [Nocodazole]	≤ 0.3 µM	≤ 0.3 µM	≤ 0.3 µM	≤ 0.3 µM	≤ 0.3 µM	≤ 0.3 µM	≤ 0.3 µM	≤ 0.3 µM	≤ 0.3 µM	≤ 0.3 µM
CC[C@H](CO)Nc1nc(NCc2ccc(-c3ccccn3)cc2)c2ncn(C(C)C)c2n1	≤ 0.3 µM	≤ 0.3 µM	≤ 0.3 µM	≤ 0.3 µM	≤ 0.3 µM	≤ 0.3 µM	≤ 0.3 µM	≤ 0.3 µM	≤ 0.3 µM	≤ 0.3 µM
COc1cc(N2CCOCC2)ccc1Nc1ncc(Cl)c(Nc2ccccc2NS(C)(=O)=O)n1	3 µM	3 µM	3 µM	3 µM	3 µM	9 µM	9 µM	9 µM	9 µM	3 µM

Structure (SMILES)	lowest phenotypically active concentration (HepG2-ACTB-RAB5A)	lowest phenotypically active concentration (HepG2-CANX-COX4)	lowest phenotypically active concentration (HepG2-GM130-SQSTM1)	lowest phenotypically active concentration (HepG2-TP53BP1-CLTA)	lowest phenotypically active concentration (HepG2-TUBA1B-RELA)	lowest phenotypically active concentration (WPMY1-ACTB-RAB5A)	lowest phenotypically active concentration (WPMY1-CANX-COX4)	lowest phenotypically active concentration (WPMY1-GM130-SQSTM1)	lowest phenotypically active concentration (WPMY1-TP53BP1-CLTA)	lowest phenotypically active concentration (WPMY1-TUBA1B-RELA)
COc1c(C)cnc(Cn2cc(C#CCC(C)(C)O)c3c(Cl)nc(N)nc32)c1C	≤ 0.3 µM	≤ 0.3 µM	≤ 0.3 µM	≤ 0.3 µM	≤ 0.3 µM	≤ 0.3 µM	≤ 0.3 µM	≤ 0.3 µM	≤ 0.3 µM	≤ 0.3 µM
COc1ccc(S(=O)(=O)N(CCO)c2ccccc2CN(C)C/C=C/c2ccc(Cl)cc2)cc1	9 µM	3 µM	9 µM	9 µM	9 µM	9 µM	9 µM	9 µM	9 µM	9 µM
CO[C@H]1C[C@@H]2CC[C@@H](C)[C@@](O)(O2)C(=O)C(=O)N2CCCC[C@H]2C(=O)O[C@H]([C@H](C)C[C@@H]2CC[C@@H](OC(=O)C(C)(CO)CO)[C@H](OC)C2)CC(=O)[C@H](C)C=C(C)[C@@H](O)[C@@H](OC)C(=O)[C@H](C)C[C@H](C)C=CC=CC=C1C [Temsirolimus]	≤ 0.3 µM	1 µM	≤ 0.3 µM	≤ 0.3 µM	1 µM	≤ 0.3 µM	≤ 0.3 µM	≤ 0.3 µM	≤ 0.3 µM	3 µM
CC(=O)NC1=NN(C(C)=O)C(C)(c2ccccc2)S1 (centres undefined)	9 µM	3 µM	9 µM	3 µM	3 µM	3 µM	9 µM	3 µM	3 µM	3 µM
Nc1nc(S)c2[nH]cnc2n1 [thioguanine]	9 µM	1 µM	1 µM	1 µM	1 µM	1 µM	1 µM	1 µM	9 µM	9 µM
CCCC1(CCC)CCC2(CCN(CCCN(CC)CC)C2)CC1 [Atiprimod dihydrochloride]	1 µM	1 µM	1 µM	1 µM	≤ 0.3 µM	1 µM	1 µM	1 µM	1 µM	1 µM
O=C(Nc1cccc(Cl)c1)Nc1ncc(CCNc2ncnc3ccsc23)s1 [SNS 314 mesylate]	≤ 0.3 µM	≤ 0.3 µM	≤ 0.3 µM	≤ 0.3 µM	≤ 0.3 µM	≤ 0.3 µM	≤ 0.3 µM	≤ 0.3 µM	≤ 0.3 µM	≤ 0.3 µM
N#Cc1c(C2CCNCC2)cc(-c2c(O)cccc2OCC2CC2)nc1N	9 µM	9 µM	9 µM	9 µM	9 µM	3 µM	3 µM	9 µM	9 µM	9 µM
O=C(CCCCCCC(=O)Nc1ccccc1)NO	1 µM	1 µM	≤ 0.3 µM	3 µM	1 µM	1 µM	≤ 0.3 µM	1 µM	1 µM	1 µM
CCC1=C[C@@H]2CN(C1)Cc1c([nH]c3ccccc13)[C@@](C(=O)OC)(c1cc3c(cc1OC)N(C)[C@H]1[C@@](O)(C(=O)OC)[C@H](OC(C)=O)[C@]4(CC)C=CCN5CC[C@]31[C@@H]54)C2 [vinorelbine]	≤ 0.3 µM	≤ 0.3 µM	≤ 0.3 µM	≤ 0.3 µM	≤ 0.3 µM	≤ 0.3 µM	≤ 0.3 µM	≤ 0.3 µM	≤ 0.3 µM	≤ 0.3 µM
COc1ccc(S(=O)(=O)Nc2cccnc2Nc2ccc(O)cc2)cc1	1 µM	1 µM	1 µM	1 µM	1 µM	≤ 0.3 µM	≤ 0.3 µM	1 µM	≤ 0.3 µM	≤ 0.3 µM
COc1cc2c(cc1-c1c(C)noc1C)ncc1[nH]c(=O)n([C@H](C)c3ccccn3)c12 [I-BET 151 dihydrochloride]	1 µM	3 µM	3 µM	3 µM	3 µM	3 µM	3 µM	3 µM	3 µM	3 µM
CC(=O)O[C@H]1C(=O)[C@@]2(C)[C@H]([C@H](OC(=O)c3ccccc3)[C@]3(O)C[C@H](OC(=O)[C@H](O)[C@@H](NC(=O)c4ccccc4)c4ccccc4)C(C)=C1C3(C)C)[C@]1(OC(C)=O)CO[C@@H]1C[C@@H]2O [paclitaxel]	≤ 0.3 µM	≤ 0.3 µM	≤ 0.3 µM	≤ 0.3 µM	≤ 0.3 µM	≤ 0.3 µM	9 µM	≤ 0.3 µM	≤ 0.3 µM	≤ 0.3 µM
Cc1n[nH]c2ccc(-c3cncc(OC[C@@H](N)Cc4ccccc4)c3)cc12	≤ 0.3 µM	≤ 0.3 µM	≤ 0.3 µM	≤ 0.3 µM	≤ 0.3 µM	≤ 0.3 µM	≤ 0.3 µM	≤ 0.3 µM	≤ 0.3 µM	≤ 0.3 µM
C[C@@H]1COCCN1c1cc(C2(S(C)(=O)=O)CC2)nc(-c2cccc3[nH]ccc23)n1	≤ 0.3 µM	1 µM	1 µM	1 µM	1 µM	≤ 0.3 µM	≤ 0.3 µM	1 µM	1 µM	3 µM
O=C(CCCCCCC(=O)Nc1cccnc1)NO [Pyroxamide]	3 µM	3 µM	3 µM	3 µM	3 µM	9 µM	3 µM	3 µM	3 µM	3 µM
CO[C@H]1C=CC=C(C)C(=O)NC2=CC(=O)C(NCCN(C)C)=C(C[C@@H](C)C[C@H](OC)[C@H](O)[C@@H](C)C=C(C)[C@@H]1OC(N)=O)C2=O [17-DMAG hydrochloride]	≤ 0.3 µM	≤ 0.3 µM	≤ 0.3 µM	≤ 0.3 µM	≤ 0.3 µM	≤ 0.3 µM	≤ 0.3 µM	≤ 0.3 µM	≤ 0.3 µM	≤ 0.3 µM
CCc1cccc(CC)c1NC(=O)N1Cc2[nH]nc(NC(=O)c3ccc(N4CCN(C)CC4)cc3)c2C1	≤ 0.3 µM	≤ 0.3 µM	≤ 0.3 µM	≤ 0.3 µM	≤ 0.3 µM	1 µM	1 µM	1 µM	1 µM	1 µM
COc1ccc(-c2cc3c(C)nc(N)nc3n([C@H]3CC[C@H](OCCO)CC3)c2=O)cn1	≤ 0.3 µM	≤ 0.3 µM	≤ 0.3 µM	≤ 0.3 µM	≤ 0.3 µM	≤ 0.3 µM	≤ 0.3 µM	≤ 0.3 µM	≤ 0.3 µM	≤ 0.3 µM
